Consider ten compounds from PubChem BioAssay (EPA / NIEHS).

Inconclusive results are not listed. Active and inactive are the calls of the source. The calls were made as follows: active = hit-call score of the fitted dose curve at least 0.9, where 1 is the maximum; inconclusive = response in the unintended direction; inactive = score below 0.9.

Sequence of human Serotonin, 5-Hydroxytryptamine Receptor 6 (5HT6), HTR6 (gene 3362) (P50406 whole entry, looked up): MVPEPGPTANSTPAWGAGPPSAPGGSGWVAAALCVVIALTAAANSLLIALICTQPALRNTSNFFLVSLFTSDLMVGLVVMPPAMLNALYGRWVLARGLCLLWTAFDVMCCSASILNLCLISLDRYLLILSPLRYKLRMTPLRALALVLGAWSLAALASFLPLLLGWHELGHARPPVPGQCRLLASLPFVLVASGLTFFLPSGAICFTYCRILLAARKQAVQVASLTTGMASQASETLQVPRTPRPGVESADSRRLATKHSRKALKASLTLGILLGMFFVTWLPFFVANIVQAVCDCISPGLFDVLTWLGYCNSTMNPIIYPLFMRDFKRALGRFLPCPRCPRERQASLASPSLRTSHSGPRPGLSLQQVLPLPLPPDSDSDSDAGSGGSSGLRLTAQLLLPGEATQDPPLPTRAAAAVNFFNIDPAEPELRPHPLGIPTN

This assay addresses human Serotonin, 5-Hydroxytryptamine Receptor 6 (5HT6), HTR6 (gene 3362) (UniProt P50406). Description: NVS_GPCR_h5HT6: NovaScreen (NVS) G Protein-Coupled Receptor Assay for human Serotonin, 5-Hydroxytryptamine Receptor 6 (5HT6) (AID 2283253). As to the method:
NVS_GPCR_h5HT6 is a biochemical, single-readout assay that uses extracted gene-proteins from HEK293 in a cell-free assay. Measurements were taken 1 hour after chemical dosing in a 96-well plate.NVS_GPCR_h5HT6 is one of one assay component(s) measured or calculated from the NVS_GPCR_h5HT6 assay. It is designed to make measurements of radioligand binding, a form of binding reporter, as detected with scintillation counting signals by Filter-based radiodetection technology.Data from the assay component NVS_GPCR_h5HT6 was analyzed into 1 assay endpoint. This assay endpoint, NVS_GPCR_h5HT6, was analyzed in the positive analysis fitting direction relative to DMSO as the negative control and baseline of activity. Using a type of binding reporter, loss-of-signal activity can be used to understand changes in the binding as they relate to the gene HTR6. Furthermore, this assay endpoint can be referred to as a primary readout, because the performed assay has only produced 1 assay endpoint. To generalize the intended target to other relatable targets, this assay endpoint is annotated to the gpcr intended target family, where the subfamily is rhodopsin-like receptor.
Binding assays used specific radioligands (tritiated, iodinated) with non-radioactive competitive displacement ligands in agonist or antagonist protocols (as indicated) and various reference compounds and inhibitors to titrate specific binding to receptors and transporters. Most enzyme assays (CYPs, kinases, phosphatases, proteases, HDACs) used recombinant protein and specific substrates (fluorescence mostly, some colorimetric and radioactive) and inhibitors, followed by a biochemical separation of substrate and product. All assays for the biochemical HTS were initially run in duplicate at a single concentration (10 uM for CYP450 assays and 25 uM for all others). […] Each assay was run with positive and negative controls, and concurrent controls on every plate. The follow-up (secondary) screen tested active chemical-pairs in concentration series, as well as a few additional assays not tested in the primary screen, some selected negative inactives, and several cases re-run in the concentration series for confirmatory purposes.
In the case of `CCCCCCCCN(C)C`, the result was inactive.
For `c1ccc(C(O[C@@H]2CCCN(CCc3ccc4c(c3)OCO4)C2)c2ccccc2)cc1`, the AC50 – broadly, the midpoint of the concentration-response curve, whichever way the signal moves – was 25 µM (active).
With `CC(C)C(=O)Nc1ccc([N+](=O)[O-])c(C(F)(F)F)c1`, the AC50 was 4.5 µM (active).
Take `c1ccc2cc3ccccc3cc2c1`: the result was inactive.
Still for that read-out and setting: then `CCCCCCCCCC`, with “inactive”; and `COCc1nnc(-c2ccc[n+]([O-])c2)n1-c1c(Cl)c(Cl)cc2[nH]c(=O)c(=O)[nH]c12`, with “inactive”.
Consider `COc1cc(C(C)C)c2c(c1)S(=O)(=O)N(COc1cc(=O)n3cccc(OCCN4CCCCC4)c3n1)C2=O`, for which the AC50 was 2.55 µM (active).
Regarding `CCN(CC)C(=S)SSC(=S)N(CC)CC`, the half-maximal activity concentration (AC50) was 8.33 µM (active).
For the compound `CCn1nc(C)c2c1C(=O)NCC(c1ccc(O)cc1)=N2`, the compound was called inactive.
With `C=CCc1cc(S(=O)(=O)c2ccc(O)c(CC=C)c2)ccc1O`, the AC50 was 0.0408 µM (active).
